Eleven compounds from ChEMBL document CHEMBL3988442, “University of Dundee, Small-Polar-MMV Screening Library” (2021) can be followed below.

For some of these results: Entries with a potency or affinity are not part of this list.

Set-up in all cases: scale not given: direction of the effect not stated beside the values
For assay [1], the target named is Protein translocase subunit SecA (Escherichia coli (strain K12)) (UniProt P10408). In words: Assay to Identify E. coli SecA ATPase Inhibitors. Format: functional. The conditions noted are these: 30 µM.
The target in assay [2] is T1, Ubiquitin-activating enzyme e1, putative (Leishmania donovani (strain BPK282A1)) (UniProt E9BSI1).
T1 sequence (whole entry): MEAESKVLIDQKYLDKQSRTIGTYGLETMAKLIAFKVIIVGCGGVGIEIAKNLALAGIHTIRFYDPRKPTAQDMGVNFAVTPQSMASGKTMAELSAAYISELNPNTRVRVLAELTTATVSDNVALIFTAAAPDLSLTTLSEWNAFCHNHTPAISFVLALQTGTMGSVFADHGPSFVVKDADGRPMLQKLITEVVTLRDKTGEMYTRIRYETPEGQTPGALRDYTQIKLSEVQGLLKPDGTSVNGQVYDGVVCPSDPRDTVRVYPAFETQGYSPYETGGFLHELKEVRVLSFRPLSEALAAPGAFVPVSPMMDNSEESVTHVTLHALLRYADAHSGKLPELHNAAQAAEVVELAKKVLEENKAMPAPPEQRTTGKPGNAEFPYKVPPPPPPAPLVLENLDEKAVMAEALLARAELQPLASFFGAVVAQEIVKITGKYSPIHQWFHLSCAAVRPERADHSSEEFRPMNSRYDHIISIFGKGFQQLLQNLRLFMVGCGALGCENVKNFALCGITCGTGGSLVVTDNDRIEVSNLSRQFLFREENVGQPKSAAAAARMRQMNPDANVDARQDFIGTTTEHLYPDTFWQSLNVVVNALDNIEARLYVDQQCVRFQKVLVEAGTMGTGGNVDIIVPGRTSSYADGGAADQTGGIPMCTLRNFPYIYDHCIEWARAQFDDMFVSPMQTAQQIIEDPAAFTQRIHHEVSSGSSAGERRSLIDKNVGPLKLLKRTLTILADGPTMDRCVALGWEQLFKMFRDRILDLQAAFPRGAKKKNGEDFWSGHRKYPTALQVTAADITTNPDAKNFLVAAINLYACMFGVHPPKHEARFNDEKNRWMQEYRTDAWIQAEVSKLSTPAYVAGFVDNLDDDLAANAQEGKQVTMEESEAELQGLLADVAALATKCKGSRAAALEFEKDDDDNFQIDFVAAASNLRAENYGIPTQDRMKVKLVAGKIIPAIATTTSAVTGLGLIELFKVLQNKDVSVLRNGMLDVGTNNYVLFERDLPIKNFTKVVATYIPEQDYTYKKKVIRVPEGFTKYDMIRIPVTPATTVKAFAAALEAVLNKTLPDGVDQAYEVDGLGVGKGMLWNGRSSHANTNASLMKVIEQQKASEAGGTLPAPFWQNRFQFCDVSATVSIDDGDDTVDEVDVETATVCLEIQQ
In words: Leishmania donovani Ubiquitin Activating Enzyme (LdE1). The format is functional. Particulars: 30 µM.

Assay [3] addresses AMP-activated protein kinase, AMPK (Homo sapiens) (UniProt P54646+O43741+P54619+Q9UGJ0+Q9Y478+Q13131+Q9UGI9). Description: AMP-dependent Kinase enzyme assay. An in vitro enzyme assay that detects ADP turnover that is directly proportional to AMPK activity. This uses naive AMPK that is activated during the assay with MK-8722. Format: functional. The conditions noted are these: 30 µM.

Assay [4] deals with Sialic acid-binding Ig-like lectin 9 (Homo sapiens) (UniProt Q9Y336). Description: Hs-Siglec9 ALPHAscreen SOP 20170721. Particulars: 10 µM.
The test system of a further assay is Trypanosoma cruzi. Description: Trypanosoma cruzi phosphomannomutase and mannose-1-phosphate guanylyltransferase assay. The format is functional. The conditions noted are these: 10 µM.
Assay [5] has as its target T2, Arginase-2, mitochondrial (Homo sapiens) (UniProt P78540).
T2 sequence (whole entry): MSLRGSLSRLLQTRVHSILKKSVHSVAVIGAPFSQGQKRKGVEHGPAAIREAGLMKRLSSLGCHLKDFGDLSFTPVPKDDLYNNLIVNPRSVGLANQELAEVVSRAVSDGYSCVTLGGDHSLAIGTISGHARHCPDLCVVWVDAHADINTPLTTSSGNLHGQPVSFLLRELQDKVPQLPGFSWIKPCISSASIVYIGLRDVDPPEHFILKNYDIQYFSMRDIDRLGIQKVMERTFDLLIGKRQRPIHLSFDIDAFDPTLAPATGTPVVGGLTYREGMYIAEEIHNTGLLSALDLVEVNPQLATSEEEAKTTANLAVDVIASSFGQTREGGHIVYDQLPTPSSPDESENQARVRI
In words: in vitro enzyme assay to detect the production of urea directly proportional to the activity of Arginase II. Further: in the data most compounds retested in dose-response had high values. The format is functional. Particulars: 33.3 µM.

Assay [6] addresses T3, Proteasome subunit beta (Trypanosoma cruzi) (UniProt O96673).
T3 sequence (whole entry): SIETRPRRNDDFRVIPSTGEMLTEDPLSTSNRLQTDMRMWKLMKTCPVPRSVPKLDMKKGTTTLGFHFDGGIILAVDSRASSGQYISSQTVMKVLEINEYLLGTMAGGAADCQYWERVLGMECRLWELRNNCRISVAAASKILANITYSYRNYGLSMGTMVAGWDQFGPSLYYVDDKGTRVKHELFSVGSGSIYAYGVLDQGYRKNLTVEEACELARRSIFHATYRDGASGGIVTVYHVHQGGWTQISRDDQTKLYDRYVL
In words: Trypanosoma cruzi proteasome chymotrypsin-like activity (TcProtChymo) assay. Further: in the data most compounds retested in dose-response had high values. The format is functional. Particulars: 9.37 µM.

The species entered for another assay is Homo sapiens. Description: To identify inhibition of the IFN signalling (Jak-Stat) pathway via expression of an eGFP reporter gene under the control of an IFN-stimulated response element (ISRE) containing MxA promoter. The format is functional. Particulars: 30 µM.
In assay [7] the target is T4, Tyrosyl-tRNA synthetase, putative (Trypanosoma cruzi (strain CL Brener)) (UniProt Q4DSP6).
T4 sequence (whole entry): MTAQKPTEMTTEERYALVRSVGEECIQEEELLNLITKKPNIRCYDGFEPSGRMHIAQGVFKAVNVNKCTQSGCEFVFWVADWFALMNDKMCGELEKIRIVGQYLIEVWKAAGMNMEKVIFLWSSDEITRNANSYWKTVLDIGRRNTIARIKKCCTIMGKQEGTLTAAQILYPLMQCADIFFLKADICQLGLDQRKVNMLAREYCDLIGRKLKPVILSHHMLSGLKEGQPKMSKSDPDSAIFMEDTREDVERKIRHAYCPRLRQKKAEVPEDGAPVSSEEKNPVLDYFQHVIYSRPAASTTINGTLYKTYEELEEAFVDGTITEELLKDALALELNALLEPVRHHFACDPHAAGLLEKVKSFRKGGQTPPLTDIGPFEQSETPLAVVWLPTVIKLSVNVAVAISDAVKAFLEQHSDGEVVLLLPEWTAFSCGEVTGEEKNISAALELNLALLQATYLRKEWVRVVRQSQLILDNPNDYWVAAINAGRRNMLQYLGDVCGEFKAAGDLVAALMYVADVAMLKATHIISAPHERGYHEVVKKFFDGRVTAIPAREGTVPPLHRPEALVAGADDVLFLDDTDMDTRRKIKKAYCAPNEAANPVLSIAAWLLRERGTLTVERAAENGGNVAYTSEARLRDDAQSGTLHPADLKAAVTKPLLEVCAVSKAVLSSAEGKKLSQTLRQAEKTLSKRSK
Description: Trypanosoma cruzi tyrosyl tRNA synthetase (TcYRS) _High Tyrosine SOP. Further: in the data most compounds retested in dose-response had high values. The format is functional. The conditions noted are these: 30 µM.

Assay [8] concerns the target T4, Tyrosyl-tRNA synthetase, putative (Trypanosoma cruzi (strain CL Brener)). Description: Trypanosoma cruzi tyrosyl tRNA synthetase (TcYRS) SOP. Particulars: 30 µM. The format is functional.
The target in assay [9] is Chromo domain-containing protein 1 (Saccharomyces cerevisiae (strain ATCC 204508 / S288c) (Baker's yeast)) (UniProt P32657). Description: ScCHD-1 Enzyme Inhibition Assay. Further: in the data most compounds retested in dose-response had high values. The format is functional. The conditions noted are these: 30 µM.
Chromo domain-containing protein 1 (Saccharomyces cerevisiae (strain ATCC 204508 / S288c) (Baker's yeast)), sequence (P32657 whole entry, the tested form may be a part): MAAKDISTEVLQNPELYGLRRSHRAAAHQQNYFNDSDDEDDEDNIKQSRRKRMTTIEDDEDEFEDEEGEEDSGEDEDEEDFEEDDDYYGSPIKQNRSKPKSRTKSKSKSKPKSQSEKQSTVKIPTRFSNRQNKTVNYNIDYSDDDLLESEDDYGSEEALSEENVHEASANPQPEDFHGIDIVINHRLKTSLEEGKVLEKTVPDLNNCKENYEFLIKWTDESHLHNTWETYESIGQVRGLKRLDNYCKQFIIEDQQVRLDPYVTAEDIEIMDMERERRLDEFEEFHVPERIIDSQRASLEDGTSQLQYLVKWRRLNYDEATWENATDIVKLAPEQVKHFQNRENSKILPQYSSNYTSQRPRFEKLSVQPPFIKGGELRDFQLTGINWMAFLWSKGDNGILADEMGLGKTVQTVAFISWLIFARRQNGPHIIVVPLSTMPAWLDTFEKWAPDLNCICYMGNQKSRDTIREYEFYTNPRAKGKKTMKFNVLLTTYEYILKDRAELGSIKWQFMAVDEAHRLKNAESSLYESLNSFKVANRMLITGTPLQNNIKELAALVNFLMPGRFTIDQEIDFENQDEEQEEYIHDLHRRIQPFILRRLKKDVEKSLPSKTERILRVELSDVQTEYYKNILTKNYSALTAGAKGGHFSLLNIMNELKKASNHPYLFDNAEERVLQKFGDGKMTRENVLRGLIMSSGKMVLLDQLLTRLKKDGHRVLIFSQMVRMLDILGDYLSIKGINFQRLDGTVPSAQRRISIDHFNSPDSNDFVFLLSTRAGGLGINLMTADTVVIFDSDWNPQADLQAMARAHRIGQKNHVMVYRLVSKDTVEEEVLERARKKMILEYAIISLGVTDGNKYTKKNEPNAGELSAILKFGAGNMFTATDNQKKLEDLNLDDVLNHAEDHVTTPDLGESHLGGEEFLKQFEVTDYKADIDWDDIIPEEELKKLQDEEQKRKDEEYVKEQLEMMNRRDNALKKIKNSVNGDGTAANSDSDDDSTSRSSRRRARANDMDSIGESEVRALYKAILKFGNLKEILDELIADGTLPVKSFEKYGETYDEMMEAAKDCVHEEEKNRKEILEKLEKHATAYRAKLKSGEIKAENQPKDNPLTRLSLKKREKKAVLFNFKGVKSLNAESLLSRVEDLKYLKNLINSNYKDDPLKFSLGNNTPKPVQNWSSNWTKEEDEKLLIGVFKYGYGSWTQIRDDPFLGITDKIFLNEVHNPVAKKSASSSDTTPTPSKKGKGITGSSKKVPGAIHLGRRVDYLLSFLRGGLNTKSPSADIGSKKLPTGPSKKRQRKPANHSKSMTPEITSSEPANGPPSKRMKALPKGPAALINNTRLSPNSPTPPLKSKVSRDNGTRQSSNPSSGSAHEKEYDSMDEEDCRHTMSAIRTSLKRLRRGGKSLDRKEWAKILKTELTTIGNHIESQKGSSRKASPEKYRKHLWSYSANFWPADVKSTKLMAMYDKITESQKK

Protein translocase subunit SecA (Escherichia coli (strain K12)), sequence (P10408 whole entry): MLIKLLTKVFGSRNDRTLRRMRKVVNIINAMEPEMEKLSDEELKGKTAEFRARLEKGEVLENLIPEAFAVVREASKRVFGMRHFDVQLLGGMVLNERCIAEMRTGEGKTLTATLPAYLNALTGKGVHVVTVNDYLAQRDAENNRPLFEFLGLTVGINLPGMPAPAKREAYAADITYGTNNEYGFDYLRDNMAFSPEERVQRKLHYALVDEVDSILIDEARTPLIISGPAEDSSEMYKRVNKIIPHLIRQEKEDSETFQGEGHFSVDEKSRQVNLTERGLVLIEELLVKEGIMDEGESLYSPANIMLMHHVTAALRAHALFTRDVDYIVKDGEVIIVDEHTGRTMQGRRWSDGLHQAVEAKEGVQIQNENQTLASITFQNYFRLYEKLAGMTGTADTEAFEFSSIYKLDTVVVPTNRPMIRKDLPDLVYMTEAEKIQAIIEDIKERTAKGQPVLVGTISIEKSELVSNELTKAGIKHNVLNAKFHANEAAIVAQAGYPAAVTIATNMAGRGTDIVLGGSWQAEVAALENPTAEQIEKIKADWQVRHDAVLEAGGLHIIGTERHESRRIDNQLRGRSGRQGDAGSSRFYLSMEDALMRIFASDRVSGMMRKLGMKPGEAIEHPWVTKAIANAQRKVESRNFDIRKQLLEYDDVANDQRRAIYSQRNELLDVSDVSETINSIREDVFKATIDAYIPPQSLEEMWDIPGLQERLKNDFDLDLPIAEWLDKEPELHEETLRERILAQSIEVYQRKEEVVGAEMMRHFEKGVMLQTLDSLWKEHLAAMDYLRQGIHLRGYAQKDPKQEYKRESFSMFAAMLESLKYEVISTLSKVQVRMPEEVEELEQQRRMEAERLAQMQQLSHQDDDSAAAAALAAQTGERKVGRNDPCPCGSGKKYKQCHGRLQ
Sialic acid-binding Ig-like lectin 9 (Homo sapiens), sequence (Q9Y336 whole entry): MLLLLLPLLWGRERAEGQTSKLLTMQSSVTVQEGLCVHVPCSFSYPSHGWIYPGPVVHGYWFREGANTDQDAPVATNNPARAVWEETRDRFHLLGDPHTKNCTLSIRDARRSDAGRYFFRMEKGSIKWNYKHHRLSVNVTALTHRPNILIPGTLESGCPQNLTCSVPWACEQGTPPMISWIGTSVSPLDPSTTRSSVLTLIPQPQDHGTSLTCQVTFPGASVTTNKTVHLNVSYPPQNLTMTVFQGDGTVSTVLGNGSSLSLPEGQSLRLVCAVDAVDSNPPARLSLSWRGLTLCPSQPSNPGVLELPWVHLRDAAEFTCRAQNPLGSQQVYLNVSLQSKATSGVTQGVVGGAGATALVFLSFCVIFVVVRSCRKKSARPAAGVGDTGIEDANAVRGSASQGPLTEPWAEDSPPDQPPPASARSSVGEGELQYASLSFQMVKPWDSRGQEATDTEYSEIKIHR

Consider `CCc1nnc2n1CCN(C(=O)COCCc1ccccc1)C2`, for which the Percent Effect was -5.81% in assay [1]; 15.8% in assay [2]; -4.37% in assay [3]; 7.1% in assay [4]; -2.71% in the assay with Trypanosoma cruzi; 1.8% in assay [5]. In addition, the Percent Effect is 1.78% in assay [6]; -1.11% in the assay listed under Homo sapiens; 3.45% in assay [7]; 13.6% in assay [8]; -2.89% in assay [9].

In the case of `O=C(Cc1ccc(-n2cccn2)cc1)N1CCCC(n2cccn2)C1` (stereo unspecified), the Percent Effect in assay [1] was -9.35%; in assay [2], 10.4%; in assay [3] it was -6.09%; in [4], -18.3%; with Trypanosoma cruzi, 11.5%; in assay [5], -1.9%. For the same compound, the Percent Effect in assay [6] is 13.8%; in the assay filed under Homo sapiens, -3.32%; in [7] it was 6.67%; in assay [8], 11.8%; in assay [9], -20%.

Consider `Cc1nccc(CN2CCC(c3nnsc3S(C)(=O)=O)CC2)n1`, for which the Percent Effect in [1] is -3.04%; in [2], 6.76%; in [3], 5.68%; in assay [4], 4.24%; with Trypanosoma cruzi it was -3.75%; in assay [5], -1.16%. In addition, the Percent Effect in assay [6] is 8.89%; in the assay filed under Homo sapiens, 16.8%; in [7], 3.23%; in assay [8] it was 11.7%; in [9], -12%.

As to `COc1nn(C)c2c1CCCN(C(=O)c1ccccc1)C2`, the Percent Effect in assay [1] is -4.93%; in [2], 2.7%; in assay [3], -0.442%; in assay [4], -2.98%; in the assay on Trypanosoma cruzi, -1.76%; in assay [5] it was -1.25%. The Percent Effect in [6] was -1.27%; in the assay listed under Homo sapiens it was 3.41%; in [7], 4.95%; in assay [8] it was 1.22%; in assay [9] it was -2.72%.

Turning to `COc1ccc(CN2C[C@@H](OCc3ccccn3)[C@H]3COC[C@H]32)cc1`, the Percent Effect was -4.56% in [1]; -8.11% in assay [2]; -0.636% in assay [3]; -1.37% in assay [4]; -3.62% in the assay on Trypanosoma cruzi; 6.05% in [5]. Further, the Percent Effect was 20.1% in [6]; 22.6% in the assay listed under Homo sapiens; -1.08% in assay [7]; 12.8% in assay [8]; 2.02% in assay [9].

Turning to `CN(CCNC(=O)NCc1ccncc1)C1CCCC1`, the Percent Effect was -0.694% in [1]; -5.41% in [2]; -4.53% in [3]; 1.79% in assay [4]; -3.3% with Trypanosoma cruzi; 0.401% in assay [5]. In addition, the Percent Effect in [6] is -6.31%; in the assay listed under Homo sapiens it was 7.43%; in assay [7], 1.48%; in [8], -1.24%; in assay [9], 2.18%.

Take `CC(c1ccco1)N(C)Cc1nc2c(cnn2C)c(=O)[nH]1` (stereo unspecified): the Percent Effect in assay [1] was -2.49%; in assay [2], 24.3%; in assay [3], -5.7%; in [4] it was 5.24%; in the assay on Trypanosoma cruzi it was 3.44%; in [5], 2.77%. The Percent Effect in [6] was 15.1%; in the assay listed under Homo sapiens, 11.7%; in assay [7], -8.91%; in assay [8] it was 28.1%; in [9], -9.16%.

For the compound `COc1ccc(NCc2nc(=O)n(CCC(C)C)[nH]2)cc1`, the Percent Effect in assay [1] was -3.47%; in [2] it was 10.5%; in assay [3], 11.6%; in assay [4] it was 5.94%; in the assay with Trypanosoma cruzi it was -0.0974%; in assay [5] it was -8.28%. Besides, the Percent Effect in assay [6] was 8.92%; in the assay filed under Homo sapiens, -19%; in assay [7], 4.25%; in assay [8], 10.4%; in [9] it was -2.13%.

On to `O=c1cc(Cn2ccnc2)nc2n1CCCN(Cc1ccsc1)C2`, for which the Percent Effect in assay [1] is -4.06%; in [2], 4%; in assay [3], 0.478%; in [4], 7%; in the assay with Trypanosoma cruzi, -5.7%; in [5], -6.51%. Besides, the Percent Effect in assay [6] is 13.3%; in the assay listed under Homo sapiens, -7.79%; in [7], 7.41%; in assay [8] it was 5.13%; in [9], -8.3%.

For `Cc1cc(C)c(CNC(=O)NCC(c2ccccc2)N(C)C)c(=O)[nH]1` (stereo unspecified), the Percent Effect was -3.19% in [1]; -2.63% in [2]; -5.47% in [3]; 13.4% in assay [4]; 2.52% with Trypanosoma cruzi; 1.08% in assay [5]. Further, the Percent Effect in [6] is -0.592%; in the assay listed under Homo sapiens it was 4%; in assay [7], 7.39%; in assay [8] it was 18.5%; in [9], -3.01%.

With `Cc1cc(C)c2c(c1)C1(CC(=O)Nc3c1cnn3C(C)C)C(=O)N2` (stereo unspecified), the Percent Effect in assay [1] was 0.0889%; in [2] it was 4%; in assay [3], 4.34%; in assay [4], 1.54%; in the assay on Trypanosoma cruzi, 0.982%; in [5], -6.16%. The Percent Effect was 8.87% in assay [6]; 21.1% in the assay filed under Homo sapiens; 3.17% in [7]; 2.56% in assay [8]; -5.39% in [9].
